Test results taken from PubChem BioAssay (NCATS).
Several values for one entry are separate records, joined by “and”; a condition that tells them apart may be missing. Identical values can stand only once. Records with an inconclusive call do not appear. Activity calls are given as the source filed them. Unless noted, calls come from the whole dose curve; as a rule, active = well fitted curve in either direction with a large enough effect (not every such curve was filed as active); inconclusive = small, poorly fitted or top-dose-only effect, or another doubt; inactive = flat fitted curve, though single readings scatter.

How the values were obtained:
[1] = AP1 Signaling Pathway (AID 357);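 note: ME-180 reporter cells stimulated with EGF at its EC50 level; % is set by controls: 0 for no effect and ±100 for the full control effect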
Outline: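 Modulation of EGF-driven AP-1 transcription was assessed with a beta-lactamase reporter in ME-180 cells. Compound and EC50 EGF were co-incubated 5 hours at 37 °C before 2.5-hour CCF4 loading at room temperature and dual-emission reading.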

[2] = molecular target: Cytochrome P450 1A2 (Homo sapiens) (UniProt P05177); experiment: p450-cyp1a2 (AID 410; calls by dose curve; note: potency is the fitted concentration of half-maximal effect;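 for activity change, negative = inhibition: -100% = full effect of reference inhibitor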)
Cytochrome P450 1A2 (Homo sapiens), sequence (P05177 whole entry, looked up): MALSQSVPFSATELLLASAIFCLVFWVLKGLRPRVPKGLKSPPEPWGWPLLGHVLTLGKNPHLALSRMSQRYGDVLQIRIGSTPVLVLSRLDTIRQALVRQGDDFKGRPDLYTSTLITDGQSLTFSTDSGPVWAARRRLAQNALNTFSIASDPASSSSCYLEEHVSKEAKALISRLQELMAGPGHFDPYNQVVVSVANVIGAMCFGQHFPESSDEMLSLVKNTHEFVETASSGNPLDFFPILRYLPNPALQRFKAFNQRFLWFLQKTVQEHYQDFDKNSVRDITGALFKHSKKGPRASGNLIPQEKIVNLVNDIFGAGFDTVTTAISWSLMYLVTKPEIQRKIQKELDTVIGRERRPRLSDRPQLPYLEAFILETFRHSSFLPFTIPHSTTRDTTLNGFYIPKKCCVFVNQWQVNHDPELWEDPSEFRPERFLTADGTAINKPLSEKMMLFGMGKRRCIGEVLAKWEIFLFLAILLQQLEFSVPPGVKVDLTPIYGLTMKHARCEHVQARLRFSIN
Outline: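 20nM CYP1A2 with 100uM Luciferin-ME (at Km) in 100mM KPO4; compound preincubated 10 min, NADPH regeneration added, 60 min at room temperature. Luciferin quantified by luminescence after detection reagent; normalized to 57 uM furafylline.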

[3] = NFAT Signaling Pathway (AID 444); details: Jurkat NFAT-bla M1, carbachol, beta-lactamase ratio, 5 h; at 17.2 µM (top of the series);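 note: carbachol stimulus at about its EC50 of 1 µM final; % is set by controls: 0 for no effect and ±100 for the full control effect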
Outline: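 Jurkat cells carrying an NFAT-driven β-lactamase reporter and co-transfected muscarinic M1 receptor were treated with compound plus carbachol (1 uM final, an EC50 level) for 5 h at 37 °C. CCF4 loading followed for 1 h at RT; 460/530 nm ratio gave %activity.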

[4] = Stat Signaling Pathway (AID 446);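 note: ME-180 cervical cancer cells given 40 pM IL-6 alongside compound; SIE-controlled beta-lactamase reporter measured as 460/530 nm FRET emission ratio; % is set by controls: 0 for no effect and ±100 for the full control effect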
Outline: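 ME-180 SIE-bla cells; overnight plating; cpd + IL-6 40 pM, 5 h, 37 C; LiveBLAzer 2.5 h RT; 460/530 nm emission ratio. Normalized to 300 pM IL-6 and 125 nM JAK inhibitor controls.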

[5] = molecular target: Glucocorticoid receptor (Homo sapiens) (UniProt P04150); experiment: GR-GFP Redistribution (AID 450;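 active = compounds whose dose series gives a full or clear partial fitted curve of increased nuclear translocation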; note: potency is the fitted concentration of half-maximal effect); details: U2OS GR-GFP nuclear translocation, laser cytometry, 2 h
Glucocorticoid receptor (Homo sapiens), sequence (P04150 whole entry, looked up, the tested form may be a part): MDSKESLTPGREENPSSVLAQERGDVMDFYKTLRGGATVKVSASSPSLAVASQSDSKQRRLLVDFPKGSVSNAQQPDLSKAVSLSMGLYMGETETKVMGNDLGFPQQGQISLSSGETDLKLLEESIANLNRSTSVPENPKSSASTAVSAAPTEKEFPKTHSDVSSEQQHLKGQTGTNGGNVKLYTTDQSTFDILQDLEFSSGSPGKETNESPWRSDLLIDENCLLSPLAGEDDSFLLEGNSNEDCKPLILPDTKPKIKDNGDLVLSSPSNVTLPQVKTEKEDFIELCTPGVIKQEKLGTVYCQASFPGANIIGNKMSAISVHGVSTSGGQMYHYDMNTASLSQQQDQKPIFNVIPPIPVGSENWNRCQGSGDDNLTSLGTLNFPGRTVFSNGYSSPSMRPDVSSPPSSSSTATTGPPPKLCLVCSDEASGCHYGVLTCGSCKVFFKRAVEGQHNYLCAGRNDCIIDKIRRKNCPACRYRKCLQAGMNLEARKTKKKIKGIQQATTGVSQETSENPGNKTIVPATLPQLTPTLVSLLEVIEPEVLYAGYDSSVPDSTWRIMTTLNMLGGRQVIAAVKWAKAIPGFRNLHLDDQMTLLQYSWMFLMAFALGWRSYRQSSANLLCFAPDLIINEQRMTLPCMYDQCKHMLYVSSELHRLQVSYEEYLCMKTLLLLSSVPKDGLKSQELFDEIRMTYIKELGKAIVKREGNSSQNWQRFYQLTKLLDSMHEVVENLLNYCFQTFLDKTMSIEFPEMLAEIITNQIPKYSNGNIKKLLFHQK

[6] = molecular target: Glucocorticoid receptor (Homo sapiens) (UniProt P04150); experiment: GR-EFC Redistribution (AID 451; calls by dose curve; note: potency is the fitted concentration of half-maximal effect); details: CHO-K1 GR-EFC translocation, beta-gal luminescence, 2 h
Outline: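 CHO-K1 cells stably expressing nuclear-localized β-gal enzyme acceptor and GR fused C-terminally to the enzyme donor fragment; ligand-driven nuclear translocation restores β-gal by complementation. Compounds titrated up to 46 uM final, 2 h at 37 °C; luminescence read.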

[7] = molecular target: Mitogen-activated protein kinase 10 (Mus musculus) (UniProt Q61831); experiment: JNK3 AlphaScreen Assay (AID 530);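 note: kinase came from lysate of stimulated human HepG2 cells; signal reports phosphorylation of biotinylated GST-cJun 1-79 at Ser73 with 10 µM ATP; % is set by controls: 0 for no effect and ±100 for the full control effect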
Outline: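 Inhibitors reduce antibody binding to phosphorylated biotin-cJun, lowering AlphaScreen luminescence. Lysates from HepG2 cells pre-activated by IL-1beta plus TNF-alpha supplied JNK3; compounds were titrated.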

[8] = qHTS Assay for Lipid Storage Modulators (AID 1519; calls by dose curve); details: Drosophila S3 cells, BODIPY lipid droplet/cell ratio, laser cytometry, cells loaded with oleic acid; for activity change, negative = inhibition: at 25.7 µM (top of the series)
Outline: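 Cells seeded at 5,000 per well were treated with compounds over a concentration series and loaded with oleic acid (400 uM, as added). Lipid droplet fluorescence (488 nm excitation, 500-530 nm channel) was read by laser-scanning cytometry and normalized to 20 uM Triacsin C.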

[9] = molecular target: Ubiquitin carboxyl-terminal hydrolase 1 (Homo sapiens) (UniProt O94782); experiment: Inhibitors of USP1/UAF1: Pilot qHTS (AID 504865; active = well fitted curve in the direction sought with a large enough effect; an effect the other way counts as inactive or inconclusive;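 note: rhodamine fluorescence freed from ubiquitin-rhodamine substrate followed over time; top concentration of the series differs between compounds; % is set by controls: 0 for no effect and ±100 for the full control effect; nearly all actives have a fitted effect of over 35% in size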)
Ubiquitin carboxyl-terminal hydrolase 1 (Homo sapiens), sequence (O94782 whole entry, looked up): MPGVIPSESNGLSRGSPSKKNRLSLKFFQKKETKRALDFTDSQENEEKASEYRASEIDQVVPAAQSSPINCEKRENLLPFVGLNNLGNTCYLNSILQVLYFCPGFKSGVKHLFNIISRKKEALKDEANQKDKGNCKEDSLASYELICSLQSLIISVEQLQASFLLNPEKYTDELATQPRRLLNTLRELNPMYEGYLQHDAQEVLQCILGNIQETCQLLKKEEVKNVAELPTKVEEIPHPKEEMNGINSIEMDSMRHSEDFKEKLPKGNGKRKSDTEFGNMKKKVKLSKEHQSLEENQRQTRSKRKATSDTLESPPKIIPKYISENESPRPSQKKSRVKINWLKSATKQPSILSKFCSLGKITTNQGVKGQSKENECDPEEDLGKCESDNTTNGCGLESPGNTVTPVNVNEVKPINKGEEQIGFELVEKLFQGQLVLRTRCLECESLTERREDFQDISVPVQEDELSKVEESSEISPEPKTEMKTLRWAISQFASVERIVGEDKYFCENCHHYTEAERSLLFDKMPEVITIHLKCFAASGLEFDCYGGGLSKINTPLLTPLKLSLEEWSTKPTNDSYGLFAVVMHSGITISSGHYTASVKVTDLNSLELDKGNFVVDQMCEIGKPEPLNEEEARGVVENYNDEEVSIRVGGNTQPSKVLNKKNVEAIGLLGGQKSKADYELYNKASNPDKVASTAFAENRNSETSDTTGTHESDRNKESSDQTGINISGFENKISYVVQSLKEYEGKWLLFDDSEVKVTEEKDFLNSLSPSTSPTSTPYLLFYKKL
Outline: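 Enzyme-free wells gave the negative control, while test wells held 1nM USP1/UAF1 preincubated with compound for 15 min at room temperature. Ub-Rho at 150nM final started the reaction, and fluorescence at 480/540 nm was recorded kinetically.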

[10] = molecular target: 3',5'-cyclic-AMP phosphodiesterase 4B (Homo sapiens) (UniProt Q07343); experiment: qHTS Assay for Inhibitors of PDE-IV (AID 607; active = well fitted activation curve with a large enough effect in the main read-out, with a control signal flat, not every such curve was filed as active; note: % of control where 0% means no effect)
3',5'-cyclic-AMP phosphodiesterase 4B (Homo sapiens), sequence (Q07343 whole entry, looked up): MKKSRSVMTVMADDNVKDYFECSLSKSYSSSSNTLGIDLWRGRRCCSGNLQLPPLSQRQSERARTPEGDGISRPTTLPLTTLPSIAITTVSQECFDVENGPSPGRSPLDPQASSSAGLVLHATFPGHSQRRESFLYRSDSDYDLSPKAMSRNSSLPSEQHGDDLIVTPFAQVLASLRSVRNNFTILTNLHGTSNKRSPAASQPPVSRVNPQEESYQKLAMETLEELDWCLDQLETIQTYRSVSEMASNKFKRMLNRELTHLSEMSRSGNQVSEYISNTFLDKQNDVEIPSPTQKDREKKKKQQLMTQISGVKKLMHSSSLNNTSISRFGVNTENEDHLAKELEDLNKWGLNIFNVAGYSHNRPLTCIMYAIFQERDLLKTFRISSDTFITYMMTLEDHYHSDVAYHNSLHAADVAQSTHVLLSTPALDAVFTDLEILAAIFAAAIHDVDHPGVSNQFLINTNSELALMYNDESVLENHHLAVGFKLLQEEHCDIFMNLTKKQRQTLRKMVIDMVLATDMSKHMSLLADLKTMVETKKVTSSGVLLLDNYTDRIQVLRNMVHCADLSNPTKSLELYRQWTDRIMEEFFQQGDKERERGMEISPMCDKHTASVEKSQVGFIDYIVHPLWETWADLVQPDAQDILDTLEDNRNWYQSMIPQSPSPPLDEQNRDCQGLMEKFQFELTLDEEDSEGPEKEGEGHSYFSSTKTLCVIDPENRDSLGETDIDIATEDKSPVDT
Outline: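 ACTOne HEK293 cells carry a modified cAMP-gated CNG channel and express endogenous PDE4; plated 1000 cells/well, compounds up to 22.9 uM final. Membrane-potential dye fluorescence (ex 535/em 590) was read; parental cells received 10 uM forskolin + 100 uM RO 20-1724.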

[11] = molecular target: ATP-dependent 6-phosphofructokinase (Trypanosoma brucei brucei) (UniProt O15648); experiment: qHTS Assay to Find Inhibitors of T. brucei phosphofructokinase: hit validation (AID 492961; active = well fitted curve in the direction sought with a large enough effect; an effect the other way counts as inactive or inconclusive)
ATP-dependent 6-phosphofructokinase (Trypanosoma brucei brucei), sequence (O15648 whole entry, looked up): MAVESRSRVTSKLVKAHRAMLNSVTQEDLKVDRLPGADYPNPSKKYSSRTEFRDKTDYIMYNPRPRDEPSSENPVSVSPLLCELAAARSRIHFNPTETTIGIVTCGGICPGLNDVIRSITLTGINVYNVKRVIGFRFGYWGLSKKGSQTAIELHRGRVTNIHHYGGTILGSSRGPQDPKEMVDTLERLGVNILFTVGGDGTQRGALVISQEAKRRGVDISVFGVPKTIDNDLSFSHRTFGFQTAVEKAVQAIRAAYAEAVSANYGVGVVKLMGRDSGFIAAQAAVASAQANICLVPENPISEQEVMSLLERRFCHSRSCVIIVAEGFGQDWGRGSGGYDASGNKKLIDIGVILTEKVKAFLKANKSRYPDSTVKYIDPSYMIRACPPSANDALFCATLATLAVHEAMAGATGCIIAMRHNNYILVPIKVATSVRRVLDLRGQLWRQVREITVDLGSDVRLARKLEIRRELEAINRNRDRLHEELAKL
Outline: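 Percent activity derived from corrected luminescence, normalized between 0x and 1x enzyme controls, then fitted to concentration-response curves. Conditions: 1.25 nM PFK, 0.1 mM ATP, 0.5 mM F6P, 45 min RT.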

[12] = molecular target: Luciferin 4-monooxygenase (Photinus pyralis) (UniProt P08659); experiment: Biochemical firefly luciferase enzyme assay for NPC (AID 624030; active = well fitted curve in the direction sought with a large enough effect; an effect the other way counts as inactive or inconclusive;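 note: purified P. pyralis luciferase at 10 nM with luciferin and ATP substrate; 0% = DMSO and -100% = full luciferase inhibition by PTC124 control; nearly all actives have a fitted effect of over 70% in size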)
Luciferin 4-monooxygenase (Photinus pyralis), sequence (P08659 whole entry, looked up): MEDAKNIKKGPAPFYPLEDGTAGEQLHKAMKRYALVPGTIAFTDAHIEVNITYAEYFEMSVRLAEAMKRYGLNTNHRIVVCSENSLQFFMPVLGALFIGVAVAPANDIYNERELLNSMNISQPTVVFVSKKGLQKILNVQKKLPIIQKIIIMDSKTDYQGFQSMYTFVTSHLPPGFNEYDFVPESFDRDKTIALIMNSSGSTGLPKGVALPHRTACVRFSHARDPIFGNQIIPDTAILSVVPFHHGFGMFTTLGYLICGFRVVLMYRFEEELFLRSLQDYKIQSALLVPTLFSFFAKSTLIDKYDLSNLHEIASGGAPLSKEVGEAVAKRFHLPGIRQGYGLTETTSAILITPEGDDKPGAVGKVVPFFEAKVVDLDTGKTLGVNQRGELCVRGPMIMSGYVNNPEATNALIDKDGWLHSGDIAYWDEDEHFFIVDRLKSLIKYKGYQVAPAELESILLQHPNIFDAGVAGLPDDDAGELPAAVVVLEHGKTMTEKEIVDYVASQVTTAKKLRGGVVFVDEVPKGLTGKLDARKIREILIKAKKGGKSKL
Outline: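 Counter-screen for direct inhibition of the luciferase enzyme by approved-drug library compounds, run at 10 nM enzyme in 50 mM Tris acetate (final). Luminescence was read within 5 min of enzyme-buffer addition and normalized to PTC124 versus DMSO (0%).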

[13] = qHTS profiling for inhibitors of Plasmodium falciparum proliferation (AID 504749; active = well fitted curve in the direction sought with a large enough effect; an effect the other way counts as inactive or inconclusive;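 note: 0% = DMSO vehicle and full inhibition = artemisinin control; nearly all actives have a fitted effect of over 60% in size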); details: P. falciparum in erythrocytes, SYBR Green DNA, 72 h
Outline: (§1)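 Parasite proliferation within erythrocytes, 72 h exposure. Endpoint: SYBR Green I fluorescence after overnight lysis at room temperature. Controls: 0.29 uM artemisinin, DMSO.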

[14] = tested on: C2A; experiment: as above; details: P. falciparum in erythrocytes, SYBR Green DNA, 72 h; series mostly up to 28.7 µM
Outline: as §1

[15] = tested on: CP185; experiment: as above; details: P. falciparum in erythrocytes, SYBR Green DNA, 72 h; series mostly up to 28.7 µM
Outline: as §1

[16] = tested on: FAB9; experiment: as above; details: P. falciparum in erythrocytes, SYBR Green DNA, 72 h; series mostly up to 28.7 µM
Outline: as §1

[17] = measured here: cell count channel max response
[18] = measured here: lipid channel max response

C=C1[C@@H]2C[C@@]3([C@H]1O)[C@H]1C[C@@H]4[C@@]5(C)CC[C@H](O)[C@]4([C@H]1N(CC)C5)[C@H]3C[C@H]2O
-13.2%: max response [8, 18]
inactive: outcome [1] | Potency [2] | activity change, negative = inhibition [3] -13% | outcome [4] | Potency [5] > 20.6 µM | Potency [6] > 20.6 µM | outcome [7] | activity change, negative = inhibition [8] -1.27% | Potency [9]
-11.5%: max response [8, 17]

CC[C@H](C)C(=O)O[C@@H]1[C@H](O)[C@@H]2[C@H](CN3C[C@@H](C)CC[C@@H]3[C@@]2(C)O)[C@@H]2C[C@@]34O[C@@]5(O)[C@@H](OC(=O)[C@](C)(O)CC)CC[C@@]3(C)[C@H]5[C@H](OC(C)=O)[C@@H](OC(C)=O)[C@H]4[C@]12O
-2.6%: max response [8, 17]
inactive: outcome [1] | Potency [2] | activity change, negative = inhibition [3] -8.39% | outcome [4] | Potency [5] > 20.6 µM | Potency [6] > 20.6 µM | outcome [7] | Potency [10] | activity change, negative = inhibition [8] -1.19%
-3.1%: max response [8, 18]

CC(=O)OCC(=O)[C@@H]1CC[C@H]2[C@H]3CC[C@H]4C[C@@H](O)CC[C@]4(C)[C@@H]3C(=O)C[C@@]12C
-26.2%: max response [8, 18]
-23.1%: max response [8, 17]
inactive: outcome [1] | Potency [2] | outcome [4] | Potency [5] > 20.6 µM | Potency [6] > 20.6 µM | outcome [7] | Potency [10] | activity change, negative = inhibition [8] -5.39% | Potency [11] | Potency [9] | Potency [12] | activity, negative = inhibition ([13]; at 12.8 µM (top of the series), parasite line A) 5.9% | activity, negative = inhibition ([13]; at 12.8 µM (top of the series), parasite line B) 17.2% | Potency [14] | Potency [15] | Potency [16]

COC1=C[C@H]2C3=C([C@H]2C1=O)[C@H](NC(C)=O)CCc1cc(OC)c(OC)c(OC)c13
2.18%: max response [8, 18]
inactive: outcome [1] | Potency [2] | activity change, negative = inhibition [3] -4.77% | outcome [4] | Potency [5] > 20.6 µM | Potency [6] > 20.6 µM | Potency [10] | activity change, negative = inhibition [8] 0.263% | Potency [9]
1.69%: max response [8, 17]

C#CCN(C)[C@@H](C)Cc1ccccc1
active: Potency [2] 25.1 µM and 10 µM
-0.249%: max response [8, 18]
inactive: outcome [1] | outcome [4] | Potency [5] > 46 µM and > 20.6 µM | Potency [6] > 46 µM and > 20.6 µM | outcome [7] | Potency [10] | activity change, negative = inhibition [8] -2.3% | Potency [11] | Potency [12] | activity, negative = inhibition ([13]; at 28.7 µM (top of the series), parasite line A) -9.65% | activity, negative = inhibition ([13]; at 28.7 µM (top of the series), parasite line B) 13.3% | Potency [14] | Potency [15] | Potency [16]
2.02%: max response [8, 17]

CCN1C[C@]2(C)CC[C@H](OC)[C@@]34[C@@H]2[C@H](OC(C)=O)[C@]2(OCO[C@@]25C[C@@H](OC)[C@@H]2C[C@@]3(O)[C@H]5[C@@H]2OC)[C@H]14
inactive: outcome [1] | Potency [2] | outcome [4] | Potency [5] > 20.6 µM | Potency [6] > 20.6 µM | outcome [7] | Potency [10] | activity change, negative = inhibition [8] -1.59% | Potency [9]
-0.005%: max response [8, 17]
0.99%: max response [8, 18]
